Bioassay records: PubChem BioAssay, National Center for Advancing Translational Sciences (NCATS)
G9a block – G9a (human) methyltransferase inhibition | AID 504332 | 350,000 tested, 8.8% active | Potency, µM (titrated, usually from 102 µM), inactives show at the top dose activity, negative = inhibition, hits mostly inhibitors | G9a H3K9 monomethylation, AlphaScreen, 2 h | Q96KQ7; further: potency means the concentration at half of the fitted maximal effect; nearly all actives have a fitted effect of over 75% in size
Target sequence (Q96KQ7 913-1193 limits assumed): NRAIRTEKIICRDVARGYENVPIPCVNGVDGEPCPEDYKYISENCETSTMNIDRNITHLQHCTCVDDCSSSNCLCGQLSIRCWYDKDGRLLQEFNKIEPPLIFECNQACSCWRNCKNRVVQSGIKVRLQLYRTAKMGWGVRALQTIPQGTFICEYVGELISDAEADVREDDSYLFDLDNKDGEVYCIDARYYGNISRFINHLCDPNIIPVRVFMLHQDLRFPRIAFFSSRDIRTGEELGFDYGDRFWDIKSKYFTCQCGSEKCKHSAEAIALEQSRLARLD
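Readings reflect AlphaScreen signal from monomethyl-H3K9 antibody detection. HMT at 20 nM; substrate b-H3K9 500 nM; cofactor SAM 20 uM; 2 h RT reaction; compounds tested as titrations in qHTS with 15 min preincubation.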
Sfp inh – inhibitors of Bacillus subtilis Sfp phosphopantetheinyl transferase; AID 1490; Potency, µM, for the others: largest response in the series, negative = inhibition, usual class: inhibitors; Q9F4F7; Biochemical Sfp PPTase activity, qHTS; 310,000 tested, 3.5% active;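 further: the enzyme is Sfp with the accession as filed and its product quenches rhodamine fluorescence; potency means the concentration at half of the fitted maximal effect; 0% = enzyme reaction without inhibitor and -100% = no enzyme wells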
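Compounds were incubated with enzyme (final 15 nM) for 15 min at room temperature before substrate addition started the reaction. Fluorescence at 525 nm excitation, 598 nm emission was recorded immediately and after 30 minutes.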
Coupling enz – inhibits coupling enzyme system, counter-screen for aldolase hits | coupling enzyme system counterscreen, AmpLite Red fluorescence | activity change, negative = inhibition, % at 58.2 µM, hits read low | 290,000 tested, 0.67% active | AID 2472; in the data active means activity change below about -30%
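Counterscreen of the coupled detection system alone, without aldolase: glyceraldehyde-3-phosphate coupling enzymes plus AmpLite Red readout. Compounds at 57.5 uM final, 10 min RT preincubation, 20 min RT reaction, fluorescence 525/598 nm.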
Tau FP inhib – inhibitors of human tau fibril formation. 280,000 tested, 0.39% active. AID 1468. Potency, µM (titrated, usually from 57.7 µM), for inactives: top-dose activity, negative = inhibition, actives largely listed as inhibitors. K18 P301L tau heparin fibrillization, Alexa594 FP, 6 h; further: potency means the concentration at half of the fitted maximal effect; nearly all actives have a fitted effect of over 55% in size
Target sequence (P10636 561-689 P618L limits assumed): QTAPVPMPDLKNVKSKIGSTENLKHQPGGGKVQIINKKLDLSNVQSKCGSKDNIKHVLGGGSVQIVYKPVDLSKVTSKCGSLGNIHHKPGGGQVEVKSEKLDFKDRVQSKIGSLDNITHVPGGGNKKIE
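Human K18 P301L fragment (15 uM unlabeled plus 0.24 uM Alexa 594-labeled) in 100 mM sodium acetate pH 7 with compound, aggregation induced by 20 uM heparin for 6 hr at 37 C. ThT (30 uM) added for 1 hr, then Alexa 594 FP read.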
Tau fluor cs – counter-screen for tau fibril formation inhibitors; Potency, µM (highest dose often 57.7 µM), without a hit: at the top dose activity change, negative = decrease; 280,000 tested, 0.93% active; AID 1463; tau K18 P301L Alexa594 fluorescence, heparin fibrillization; further: potency means the concentration at half of the fitted maximal effect; nearly all actives have a fitted effect of over 55% in size
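Human tau K18 P301L (15 uM unlabeled, 0.24 uM Alexa 594-labeled) in 100 mM sodium acetate pH 7 with 20 uM heparin, 6 hr at 37 C. ThT 30 uM added, 1 hr ambient; Alexa 594 FP and total fluorescence read at 555/632 nm.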
Tau fibril ThT – blocks human tau fibril formation measured by thioflavin T; AID 1460; 270,000 tested, 2.1% active; recombinant tau K18 P301L (four-repeat tau fragment), heparin-induced fibrillization, ThT fluorescence; Potency, µM (doses to about 57.4 µM), without a hit: top-dose activity, negative = inhibition, most hits filed as inhibitors; P10636; further: potency means the concentration at half of the fitted maximal effect; nearly all actives have a fitted effect of over 55% in size
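K18 P301L tau (15 uM + 0.24 uM Alexa 594-tagged), heparin 20 uM, NaOAc pH 7, 6 h 37 C; ThT 30 uM, 1 h RT, ex 450/em 510 nm.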
* marks the source's active call; other numbers are inactive results; ? = inconclusive; . = no result shown; [ ] = another dose, or the depositor's remark. Rows were chosen to be rich in hits. Some 11% of all compounds tested hit in one or more screens of this group. Unless noted, the call rests on the fitted dose curve; in most records, active means well fitted curve in the direction sought with a large enough effect; inconclusive means small, poorly fitted or top-dose-only effect, or another doubt; inactive means no such curve, though single readings can be large; an effect the other way counts as inactive or inconclusive. Unless noted, on the % scale 0 is the no-effect control and ±100 the full control effect.

SMILES	G9a block	Sfp inh	Coupling enz	Tau FP inhib	Tau fluor cs	Tau fibril ThT
Cc1cccc(CNC(=O)CN2C(=O)CCCc3ccccc32)c1	-9%[59 µM]	.	.	-2%	-3%	3%
COc1cccc(-c2nnc3n2N=C(c2ccc(OC)cc2OC)CS3)c1	.	45µM*	2	.	.	.
COc1ccc(C2c3[nH]c4ccccc4c3CCN2C(=O)Cc2nonc2C)c(F)c1 (centres undefined)	-13%[59 µM]	4%	-2	10%	-23%	-9%
CSc1nn(CC(=O)Nc2cc(C)ccc2C)c(N)c1S(=O)(=O)c1ccccc1	-2%[59 µM]	.	.	-6%	-23%	3%
Cc1ccc(NC(=O)Nc2c[nH]c(=O)[nH]c2=O)c(Cl)c1	5%[59 µM]	.	.	-2%	-2%	-7%
O=C(CC1SC(N2CCOCC2)=NC1=O)Nc1ccc(Cl)cc1 (centres undefined)	50µM*	.	.	.	.	.
COC(=O)c1cc(NS(=O)(=O)c2ccc(NCc3cccnc3)c(N)c2)cc(C(=O)OC)c1	35µM*	-3%	2	7%	-27%	-5%
Cc1ccc(N(CC(=O)Nc2ccc(F)cc2F)S(=O)(=O)c2cccs2)cc1	-3%[59 µM]	.	.	-15%	?	2%
CN(Cc1ccc(Br)cc1)CC(O)COc1cccc(Br)c1 (centres undefined)	22µM*	-16%	-2	.	.	.
CC(C)OC(=O)CSc1nnc(CNc2nc(-c3ccccc3)cs2)n1C	45µM*	-28%	2	0%	-15%	?
Cc1ccc(-c2csc(Nc3ccc(C(=O)O)cc3)[n+]2Cc2ccccc2)cc1	15%	13%	6	2%	6%	8%
COc1ccc(CC(=O)Nc2ccc3nc(C)sc3c2)cc1OC	20µM*	-8%	0	5%	-13%	-13%
Cc1ccc(NC(=O)CN(C)C2CCCCC2)cc1Br	25%[0.501 µM]	56µM*	-6	2%	-10%	-8%
COc1ccc2ccc3c(c2c1)N=C[C@]1(O3)N(C)c2ccccc2C1(C)C	29%[0.501 µM]	50µM*	-67*	?	?	20µM*
CCc1ccc(NC(=S)Nn2cnnc2)cc1	7.9µM*	14µM*	2	-9%	-1%	?
Cc1cccc(C)c1NC(=S)N(CCN(C)C)C(C)c1ccccn1 (centres undefined)	-15%	-25%	2	1%	-1%	-3%
Cc1ccc(NC(=O)CSc2nnc(-c3ccncc3)n2C)cc1S(=O)(=O)N1CCOCC1	17%	19%	5	6%	3%	2%
Cc1cc2cc(CNC(=O)CCC(=O)O)ccc2n1C	18µM*	-18%	-9	-7%	-9%	-15%
COc1ccc(N2CCN(C(CNC(=O)C(=O)NCCCn3ccnc3)c3cccnc3)CC2)cc1 (centres undefined)	?	5%	-1	-8%	-11%	-20%
COc1ccc(-c2csc(Nc3ccccc3)n2)cc1	-1%[12.7 µM]	-4%	-5	6%	28µM*[quencher]	?
Fc1ccc(-c2ccnc(=S)[nH]2)cc1	-49%[12.7 µM]	20µM*	0	?	-12%	?
Cc1c(/C=N/Nc2ccc([N+](=O)[O-])cn2)c2ccccc2n1Cc1ccccc1	-11%[59 µM]	0%	4	8%	?	?
CC(NC(=O)/C(C#N)=C/c1ccc(C(=O)O)cc1)c1ccccc1 (centres undefined)	-27%[0.0925 µM]	-6%	0	-2%	-5%	0%
S=C(Nc1ccc(Cl)cc1Cl)Nn1cnnc1	?	13µM*	1	7%	3%	7%
CCc1ccc(-n2c(C)n[nH]c2=S)cc1	-48%	-8%	3	-2%	-3%	-5%
CCOC(=O)CC1=C(C(=O)OCC)C(c2cccs2)C(C#N)=C(N)O1 (centres undefined)	-29%[59 µM]	-7%	0	0%	-6%	-6%
Cc1ccc(S(C)(=O)=O)cc1S(=O)(=O)Nc1cccc(Cl)c1	22%[59 µM]	18%	1	4%	6%	9%
CCN(CC)S(=O)(=O)c1ccc(NN)nc1	-2%	13µM*	-6	-15%	-14%	?
CC(C)c1ccc(C2/C(=C(\O)c3ccc4c(c3)OCCO4)C(=O)C(=O)N2CCN2CCOCC2)cc1 (centres undefined)	?	-9%	9	.	.	.
